# CDC25B CDK2 inh: primary biochemical HTRF screen for blockers of M-phase inducer phosphatase 2 binding to CDK2/cyclin A | HTRF CDC25B-CDK2/CyclinA binding, anti-His/anti-Flag; stronger effect = higher value | AID 1259370, 2018 | P30305+P24941 | hit rate 0.72% among 94,000 | z-score (concentration not given with the values); in the data active = z-score above about 3.2
# HIV TAR-Tat: TAR RNA-Tat peptide displacers, HIV-1, primary screen, biochemical, FRET, FAM/TAMRA-labeled Tat; HIV-1 TAR RNA, Tat peptide displacement FRET; stronger effect = higher value; z-score (concentration not given with the values); hit rate 0.6% among 100,000; active = z-score of 3 or more in at least 2 runs
# Numbers stand for hits; - = inactive; . = no result shown. Only some compounds are listed: those with a hit (about 0.9% of all), similar ones and a draw of the others.
SMILES,CDC25B CDK2 inh,HIV TAR-Tat
CCOC(=O)NC(NNc1ccccc1)(C(F)(F)F)C(F)(F)F,-,.
Cc1ccc(OCc2cc(=O)n3nc(C)sc3n2)c(C)c1,-,-
Cc1nc(C(N)=O)c2[nH]c(=O)n(-c3ccc(C)c(C)c3)c2n1,.,-
CCn1c(C(=O)N2CCC(C(=O)N3CCN(C)CC3)CC2)cc2sccc21,-,-
CCc1nnc(NC(=O)Cn2cnc3onc(C)c3c2=O)s1,.,-
CCOC(=O)c1c(NC(C)=O)c2c3c(sc2n1Cc1cn2ccccc2n1)CCCC3,.,-
O=c1[nH]c(-c2ccccc2O)nc2c1Cc1cc(Cl)ccc1O2,-,-
COc1ccc(CN2CSC3=C(C#N)C(c4ccc(F)cc4)CC(=O)N3C2)cc1 (centres undefined),3.6,-
O=C(O)c1ccc(CSc2cc(-c3ccccc3)ncn2)cc1,-,-
COc1cc(C2CC(=O)N3CN(C4CCCCC4)CSC3=C2C#N)ccc1O (centres undefined),3.78,-
CC1(C)CC(=O)C2=C(C1)Nc1nc(SCc3ccccc3Cl)nn1C2c1cccnc1 (centres undefined),-,.
COc1ccc(/C=C/C(=O)CC(=O)/C=C/c2cccc(O)c2OC)cc1O,.,16
COc1ccc(/C=C/c2nc(C#N)c(N3CC(C)CC(C)C3)o2)cc1OC (centres undefined),-,-
CCN1CCN(c2cc(NC(C)C)c3c4c(onc24)-c2ccccc2C3=O)CC1,-,5.74
Cc1ccc2c(c1)N(C)/C(=C/c1sc3ccccc3[n+]1CCO)S2,-,4.27
CC(=O)Nc1nnc(SCc2cc(=O)n3ccsc3n2)s1,.,-
Cc1cc(F)ccc1NS(=O)(=O)c1ccc(-c2n[nH]c(C)c2C)s1,.,-
Cn1ncc2c(Nc3ccc(F)cc3)nc(NCc3ccccc3Cl)nc21,.,-
Cc1nn2c(=O)cc(CSc3ccccc3NC(=O)c3ccco3)nc2s1,.,-
O=C1C=CC(=C(c2ccc(O)cc2)c2ccc(O)cc2)C=C1,.,-
O=C(NCCCN1CCc2ccccc2C1)Nc1ccc(Br)cc1,9.21,-
Cc1nnc2c(Oc3ccc(Cl)cc3)nc3ccccc3n12,15.7,-
CCOc1ccc2nc(NC(=O)Nc3cc(Cl)c(OC)cc3OC)sc2c1,-,-
Cc1nc2nc(-c3ccco3)[nH]n2c(=O)c1Cc1ccccc1,12.6,-
CN(C(=O)Cc1ccc(NC2=NC3CS(=O)(=O)CC3S2)cc1)C1CCCCC1 (centres undefined),-,-
SMILES,CDC25B CDK2 inh,HIV TAR-Tat
CN(Cc1ccco1)C(=O)Cn1nc(Cc2cccnc2)c2ccccc2c1=O,-,-
CCOc1ccc(C2CC(=O)N3CN(c4ccc(CCO)cc4)CSC3=C2C#N)cc1 (centres undefined),7.2,-
CCOC(=O)c1c(NC(C)=O)c2c3c(sc2n1CC(=O)NCc1ccco1)CCCC3,.,14
Cc1ccc(Nc2nc3ccccc3n3c(C)nnc23)cc1,-,-
Cc1nc2ncnn2c(N2CCN(c3ccc(Cl)cc3)CC2)c1C,-,-
O=C(NCC(c1cccs1)S(=O)(=O)c1ccc(Cl)cc1)C1CC1 (centres undefined),.,-
Cc1cc(NC(=O)Nc2cccc(S(N)(=O)=O)c2)c(C(F)(F)F)o1,-,.
CC1(C(=O)N2CCCC2)CCC(=O)N1CCc1ccco1 (centres undefined),-,-
CCOC(=O)c1c(C)[nH]c(C)c1C,-,-
O=C(CSc1ccc(-c2ccccn2)nn1)Nc1ccc2c(c1)OCCO2,.,-
Cc1sc2ncn(CC(=O)N3CCCC3)c(=O)c2c1S(=O)(=O)N1CCCCC1,-,.
CSc1ccc(CCNC(=O)Nc2ccc3snnc3c2)cc1,-,-
O=C(NNC(=S)Nc1cccc(C(F)(F)F)c1)c1sc2ccccc2c1Cl,-,.
Nc1c(-c2nc(-c3ccccc3Cl)no2)nnn1-c1ccc(Br)cc1,.,-
Cc1ccc(CSc2nc(-c3cccs3)nc3cc(=O)[nH]n23)cc1,.,-
CCOc1cc(C2CC(=O)N3CN(c4ccc(OC)cc4OC)CSC3=C2C#N)ccc1O (centres undefined),3.1,-
CN(c1ccccc1)S(=O)(=O)c1ccc(NC(=O)c2nn(-c3ccc(Cl)cc3)ccc2=O)cc1,-,-
COc1ccc(-c2c3c(=O)n(C)c(=O)n(C)c3c3n2-c2ccccc2NC3c2cc(O)ccc2O)cc1 (centres undefined),-,21
COc1ccc(S(=O)(=O)Oc2ccc(C)cc2[N+](=O)[O-])cc1OC,-,.
Cc1cc(Cl)ccc1OCc1cc(=O)n2nc(-c3ccco3)sc2n1,-,13.1
CC(C)Nc1cc(N2CCCC2)c2noc3c2c1C(=O)c1ccccc1-3,-,-
CC(C)NC[C@H](O)c1ccc(O)c(O)c1,-,.
CCNc1oc(/C=C/c2ccc(OC)c(OC)c2)nc1C#N,-,-
O=S1(=O)CCCCN1c1ccc(S(=O)(=O)N2CCCc3ccccc32)cc1,.,-
COc1cc(/C=C/C(=O)CC(=O)/C=C/c2ccc(O)c(OC)c2)ccc1O,.,15
SMILES,CDC25B CDK2 inh,HIV TAR-Tat
CCOc1ccc(-c2cccc(NS(=O)(=O)c3cccc(F)c3)c2)nn1,.,-
COc1ccc(C2CC(=O)N3CN(c4ccc(N(C)C)cc4)CSC3=C2C#N)cc1 (centres undefined),5.5,-
COc1ccc(N2CSC3=C(C#N)C(c4cccc(OC)c4OC)CC(=O)N3C2)cc1 (centres undefined),4,-
Nc1ccc2nc(/C=C/c3ccccc3)[nH]c2c1,-,-
Cc1cccc(-c2nnn3c2nc(NCc2ccco2)c2ccccc23)c1,-,7.8
CN1C(C(=O)N2CCN(c3ccccc3)CC2)=CC(c2ccco2)=NS1(=O)=O,-,-
Cc1cccn2c(=O)c3cc(C(=O)N4CCN(C(c5ccccc5)c5ccccc5)CC4)n(C)c3nc12,.,-
CN(C)CCn1cnc2scc(-c3ccccc3)c2c1=O,-,-
COc1ccc(NC(=O)CSc2nc3ccccc3c(=O)[nH]2)cc1OC,.,-
Cc1ccc(-c2c(N3CCN(c4cc(C)ccc4C)CC3)c(=O)c2=O)cc1,.,-
Cc1cc(-c2ccc(S(=O)(=O)NCc3cccnc3)cc2)on1,.,-
COc1ccc(-n2c(C)c3c(C)nn4cc(-c5ccc(C)o5)cc4c3c2C)cc1,7.22,16.1
CC1CCC(NC(=O)C2(C)Cn3c(cc4occc43)C(=O)N2C2CCCCC2)CC1 (centres undefined),.,5.4
COC(=O)c1cccc(NC(=O)Nc2ccccc2)c1,-,.
Cc1ccc(C2CC(=O)N3CN(c4ccc(N(C)C)cc4)CSC3=C2C#N)cc1 (centres undefined),6.7,-
O=C1C[C@@H](c2ccc(O)c(O)c2)Oc2cc(O[C@H]3O[C@@H](CO)[C@H](O)[C@@H](O)[C@@H]3O)cc(O)c21,.,-
O=C1SCCC1NS(=O)(=O)c1ccc(F)cc1Cl (centres undefined),-,.
CC1CCC(NC(=O)C2(C)Cn3c(cc4occc43)C(=O)N2CCN(C)C)CC1 (centres undefined),.,-
C=CCNC(=O)c1ccc2snnc2c1,-,-
CCOc1cccc(-c2nc3c(c(=O)[nH]2)Cc2cc(Br)ccc2O3)c1O,-,-
Cc1oc2ncnc(N3CCOCC3)c2c1C(=O)NCc1ccco1,.,-
COc1ccc(N2CSC3=C(C#N)C(c4cccs4)CC(=O)N3C2)cc1 (centres undefined),-,-
Nc1cccc(/C=C/c2nc3ccc(N)cc3[nH]2)c1,11.8,-
O=C(NCCCO)Nc1ccc2snnc2c1,6.54,-
OCCn1c(SCCOc2ccc(Cl)cc2)nc2ccccc21,-,-
CCc1cc(C=N)c([S-])s1.CCc1cc(C=N)c([S-])s1.[Zn+2],19,.
CC1(C(=O)NC2CCCCC2)Cn2c(cc3occc32)C(=O)N1CCN1CCOCC1 (centres undefined),.,4
O=C(OCc1cc(=O)n2nc(C3CCCCC3)sc2n1)c1ccc(Cl)cc1,.,-
O=C(c1ccco1)N1CCN(S(=O)(=O)c2ccc(F)cc2)CC1,.,17

# Source: PubChem (Center for Chemical Genomics, University of Michigan)
